Data from PubChem BioAssay.
Calls of active or inactive are those of the source.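 How the source made its calls, unless noted: active means fluorescence slope after compound addition differing from the mean of all screened samples at 99.7% confidence, in either direction; inactive means the rest.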

Target: Voltage-gated potassium channel subunit beta-2 (Rattus norvegicus) (UniProt P62483)
Experiment: enhancers of rat Kvbeta2 NADPH turnover – biochemical, NADPH fluorescence, primary screen (AID 623;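 active means NADPH fluorescence slope more negative than the mean of all samples by about 3 SD, 99.7% confidence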;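 further: fluorescence intensity change per second fitted from 20 to 320 s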)
Settings: Recombinant KvBeta, NADPH fluorescence decrease slope, 10 min; at 10 µM; hits give low values

Sequence of Voltage-gated potassium channel subunit beta-2 (Rattus norvegicus) (P62483 whole entry, looked up): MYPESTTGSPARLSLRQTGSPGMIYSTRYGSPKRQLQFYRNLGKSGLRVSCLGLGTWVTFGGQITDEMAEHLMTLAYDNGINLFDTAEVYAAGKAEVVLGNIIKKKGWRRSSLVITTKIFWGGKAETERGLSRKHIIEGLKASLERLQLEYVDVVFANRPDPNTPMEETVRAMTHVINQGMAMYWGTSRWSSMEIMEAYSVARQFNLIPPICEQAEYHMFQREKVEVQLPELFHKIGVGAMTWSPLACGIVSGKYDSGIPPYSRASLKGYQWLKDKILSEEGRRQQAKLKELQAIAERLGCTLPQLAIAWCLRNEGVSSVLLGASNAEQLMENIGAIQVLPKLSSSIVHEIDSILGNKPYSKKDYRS

SMILES | NADPH fluorescence slope
O=C(c1ccco1)N1CCN(c2nc(C(F)(F)F)nc3c2nnn3Cc2ccccc2)CC1 | -5.9e-05 (inactive)
O=C(CSc1nnc(SCc2ccc(Cl)cc2)s1)N1CCN(C(=O)c2ccco2)CC1 | -0.000144 (inactive)
CCOC(=O)CCNC(=O)Nc1ccc2nc(C)n(Cc3ccccc3Cl)c(=O)c2c1 | 1.6e-05 (inactive)
CC(=O)N1CCN(c2ccc(NC(=O)c3ccc(C(C)(C)C)cc3)cc2)CC1 | -4e-05 (inactive)
COc1ccc(-n2cnnc2SCCC#N)cc1 | -2.7e-05 (inactive)
O=S(CC(O)COCc1ccc(Cl)cc1)c1ccccn1 (stereo not given) | 6.3e-05 (inactive)
CN1C(=O)C(O)(CC(=O)c2ccc(F)cc2)c2cc(Br)ccc21 (stereo not given) | -7.2e-05 (inactive)
CCn1cc(C(=O)NCC2CCCO2)c(=O)c2cc(S(=O)(=O)N(C)C)ccc21 (stereo not given) | -8.2e-05 (inactive)
OC1(c2cccc(C(F)(F)F)c2)CCNCC1 | 2.4e-05 (inactive)
N#Cc1c(N2CCCC2)nc(N)c2c(N)nc(N3CCCC3)cc12 | 1.7e-06 (inactive)
COc1ccc2cc(CN(Cc3ccco3)C(c3nnnn3C3CCCCC3)C(C)C)c(=O)[nH]c2c1 (stereo not given) | 5.5e-07 (inactive)
COc1ccc(C2CC(c3ccc(C)cc3)Nc3ncnn32)cc1 (stereo not given) | -2.3e-05 (inactive)
Cc1cc(NC(=O)C23CCC(C)(C(=O)O2)C3(C)C)no1 (stereo not given) | -1.5e-06 (inactive)
Cc1cc(C)cc(NC(=O)c2nnn(Cc3cc(C)ccc3C)c2N)c1 | -3.4e-05 (inactive)
CC1=C(C(=O)OC(C)C)C(C2CC=CCC2)NC(=O)N1 (stereo not given) | 1.4e-05 (inactive)
O=C1NC(c2ccco2)Nc2ccccc21 (stereo not given) | 1.4e-05 (inactive)
CCOC(=O)Cc1csc(NC(=O)CSc2nnc(-c3ccncc3)n2Cc2ccco2)n1 | -6.1e-05 (inactive)
CC1=C(C(=O)N2CCOCC2)C(c2ccsc2)C2=C(CCCC2=O)N1 (stereo not given) | -4.5e-05 (inactive)
Cc1c(C(=O)NCc2ccoc2)oc2ccc3c(c12)C(=O)CC(C)(C)O3 | 1.8e-05 (inactive)
COc1ccc(C(O)Cn2c(=N)n(CCCN(C)C)c3ccccc32)cc1 (stereo not given) | 2.2e-05 (inactive)

SMILES | NADPH fluorescence slope
COc1ccccc1CC(=O)Nc1ccc(OC)c(OC)c1 | -5.5e-05 (inactive)
CCc1nnc(NC(=O)c2ccc(S(=O)(=O)NCC(C)C)cc2)s1 | -3.9e-05 (inactive)
CCOc1ccc(NC(=O)CN2CCN(CC(=O)c3ccc(OCC)cc3)CC2)cc1 | -5.5e-05 (inactive)
COc1ccc(OC)c(C(=O)c2ccc(C(=O)O)cc2)c1 | -2.9e-05 (inactive)
COCCN(CC(=O)Nc1ccccc1C)S(=O)(=O)c1ccc(S(=O)(=O)N2CCCC2)cc1 | -7.2e-05 (inactive)
Cc1ccc(C)c(N2CCN(CCCNC(=O)Cn3cc4c(n3)CCCCC4)CC2)c1 | -3.7e-05 (inactive)
Nc1cccc2c1C(=O)N(c1ccccc1)C2=O | -2.2e-06 (inactive)
CC(C)COc1ccc(-c2nnn(CC(=O)N3CCCC3)n2)cc1 | -5.5e-05 (inactive)
CCOc1cc(C2NC(=O)N(C)C(C)=C2C(=O)OC)cc(Br)c1O (stereo not given) | -4.2e-05 (inactive)
C/C(=C\C(=O)c1ccc(F)cc1)Nc1ccc(N2CCOCC2)cc1 | 3.5e-06 (inactive)
CCC(C)NC(=O)CS(=O)(=O)Cc1nc(-c2cccc(OC)c2)oc1C (stereo not given) | 2.7e-05 (inactive)
COc1ccc(/C=N/n2cnnc2SCc2ccc(OC)cc2)cc1 | -4.9e-05 (inactive)
CCOc1ccc(C2CC(c3ccccc3C)n3nc(N)nc3N2)cc1 (stereo not given) | 1.8e-05 (inactive)
COc1ccccc1-c1nnc(SCC(=O)N2CC(C)CC(C)C2)o1 (stereo not given) | -5.2e-05 (inactive)
Cc1ccnc(NC(=O)C2CCCN(S(=O)(=O)c3cnc[nH]3)C2)c1 (stereo not given) | -2.6e-05 (inactive)
Cc1cc(C)c2cc3c(ccn3C3OC[C@H](O)[C@H](O)[C@H]3O)cc2n1 (stereo not given in full) | -2.8e-05 (inactive)
CC(=O)NCc1cccc(CNC(C)=O)n1 | -2.5e-05 (inactive)
Cc1ccc2[nH]c(=O)c(C(c3nnnn3CCc3ccccc3)N3CCOCC3)cc2c1 (stereo not given) | -4.6e-05 (inactive)
O=c1c2ccc(-c3nnc4n3-c3ccccc3SC4)cc2nc2n1CCCCC2 | -3.1e-05 (inactive)
Cc1sc2nc(SCC(=O)NCCO)n(C)c(=O)c2c1C | -5.2e-05 (inactive)

Target: Alpha-2C adrenergic receptor (Homo sapiens) (UniProt P18825)
Experiment: compounds altering alpha2C-coupled GIRK flux – cell-based, HEK293 alpha2C/GIRK1/2, thallium flux, primary screen (AID 624);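 further: slope of fluorescence ratio to pre-addition baseline per second over 15 to 24 s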
Settings: thallium flux BTC fluorescence, at 10 µM, actives lie on both sides

Sequence of Alpha-2C adrenergic receptor (Homo sapiens) (P18825 whole entry, looked up): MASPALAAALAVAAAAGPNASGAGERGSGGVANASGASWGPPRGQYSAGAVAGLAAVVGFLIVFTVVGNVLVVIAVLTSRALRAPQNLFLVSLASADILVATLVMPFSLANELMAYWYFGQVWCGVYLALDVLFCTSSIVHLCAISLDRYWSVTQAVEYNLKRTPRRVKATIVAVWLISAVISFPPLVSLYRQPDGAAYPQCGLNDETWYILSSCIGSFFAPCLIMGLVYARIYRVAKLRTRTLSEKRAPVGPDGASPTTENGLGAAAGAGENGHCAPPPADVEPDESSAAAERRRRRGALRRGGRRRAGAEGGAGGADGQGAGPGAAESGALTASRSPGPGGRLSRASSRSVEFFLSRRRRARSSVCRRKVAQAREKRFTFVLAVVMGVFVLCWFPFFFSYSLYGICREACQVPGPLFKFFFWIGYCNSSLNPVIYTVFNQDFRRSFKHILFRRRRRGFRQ

SMILES | slope
O=C(c1ccco1)N1CCN(c2nc(C(F)(F)F)nc3c2nnn3Cc2ccccc2)CC1 | 0.00661 (inactive)
O=C(CSc1nnc(SCc2ccc(Cl)cc2)s1)N1CCN(C(=O)c2ccco2)CC1 | 0.00593 (inactive)
CCOC(=O)CCNC(=O)Nc1ccc2nc(C)n(Cc3ccccc3Cl)c(=O)c2c1 | 0.00472 (inactive)
CC(=O)N1CCN(c2ccc(NC(=O)c3ccc(C(C)(C)C)cc3)cc2)CC1 | 0.00554 (inactive)
COc1ccc(-n2cnnc2SCCC#N)cc1 | 0.00567 (inactive)
O=S(CC(O)COCc1ccc(Cl)cc1)c1ccccn1 (stereo not given) | 0.00586 (inactive)
CN1C(=O)C(O)(CC(=O)c2ccc(F)cc2)c2cc(Br)ccc21 (stereo not given) | 0.0055 (inactive)
CCn1cc(C(=O)NCC2CCCO2)c(=O)c2cc(S(=O)(=O)N(C)C)ccc21 (stereo not given) | 0.00671 (inactive)
OC1(c2cccc(C(F)(F)F)c2)CCNCC1 | 0.007 (inactive)
N#Cc1c(N2CCCC2)nc(N)c2c(N)nc(N3CCCC3)cc12 | 0.0051 (inactive)
COc1ccc2cc(CN(Cc3ccco3)C(c3nnnn3C3CCCCC3)C(C)C)c(=O)[nH]c2c1 (stereo not given) | 0.00859 (inactive)
COc1ccc(C2CC(c3ccc(C)cc3)Nc3ncnn32)cc1 (stereo not given) | 0.00685 (inactive)
Cc1cc(NC(=O)C23CCC(C)(C(=O)O2)C3(C)C)no1 (stereo not given) | 0.00569 (inactive)
Cc1cc(C)cc(NC(=O)c2nnn(Cc3cc(C)ccc3C)c2N)c1 | 0.00689 (inactive)
CC1=C(C(=O)OC(C)C)C(C2CC=CCC2)NC(=O)N1 (stereo not given) | 0.0059 (inactive)
O=C1NC(c2ccco2)Nc2ccccc21 (stereo not given) | 0.00562 (inactive)
CCOC(=O)Cc1csc(NC(=O)CSc2nnc(-c3ccncc3)n2Cc2ccco2)n1 | 0.0058 (inactive)
CC1=C(C(=O)N2CCOCC2)C(c2ccsc2)C2=C(CCCC2=O)N1 (stereo not given) | 0.00554 (inactive)
Cc1c(C(=O)NCc2ccoc2)oc2ccc3c(c12)C(=O)CC(C)(C)O3 | 0.00522 (inactive)
COc1ccc(C(O)Cn2c(=N)n(CCCN(C)C)c3ccccc32)cc1 (stereo not given) | 0.00727 (inactive)

SMILES | slope
COc1ccccc1CC(=O)Nc1ccc(OC)c(OC)c1 | 0.00704 (inactive)
CCc1nnc(NC(=O)c2ccc(S(=O)(=O)NCC(C)C)cc2)s1 | 0.00682 (inactive)
CCOc1ccc(NC(=O)CN2CCN(CC(=O)c3ccc(OCC)cc3)CC2)cc1 | 0.00276 (inactive)
COc1ccc(OC)c(C(=O)c2ccc(C(=O)O)cc2)c1 | 0.00489 (inactive)
COCCN(CC(=O)Nc1ccccc1C)S(=O)(=O)c1ccc(S(=O)(=O)N2CCCC2)cc1 | 0.0043 (inactive)
Cc1ccc(C)c(N2CCN(CCCNC(=O)Cn3cc4c(n3)CCCCC4)CC2)c1 | 0.00461 (inactive)
Nc1cccc2c1C(=O)N(c1ccccc1)C2=O | 0.00303 (inactive)
CC(C)COc1ccc(-c2nnn(CC(=O)N3CCCC3)n2)cc1 | 0.00381 (inactive)
CCOc1cc(C2NC(=O)N(C)C(C)=C2C(=O)OC)cc(Br)c1O (stereo not given) | 0.00546 (inactive)
C/C(=C\C(=O)c1ccc(F)cc1)Nc1ccc(N2CCOCC2)cc1 | 0.00495 (inactive)
CCC(C)NC(=O)CS(=O)(=O)Cc1nc(-c2cccc(OC)c2)oc1C (stereo not given) | 0.00702 (inactive)
COc1ccc(/C=N/n2cnnc2SCc2ccc(OC)cc2)cc1 | 0.00577 (inactive)
CCOc1ccc(C2CC(c3ccccc3C)n3nc(N)nc3N2)cc1 (stereo not given) | 0.00699 (inactive)
COc1ccccc1-c1nnc(SCC(=O)N2CC(C)CC(C)C2)o1 (stereo not given) | 0.00365 (inactive)
Cc1ccnc(NC(=O)C2CCCN(S(=O)(=O)c3cnc[nH]3)C2)c1 (stereo not given) | 0.00685 (inactive)
Cc1cc(C)c2cc3c(ccn3C3OC[C@H](O)[C@H](O)[C@H]3O)cc2n1 (stereo not given in full) | 0.002 (inactive)
CC(=O)NCc1cccc(CNC(C)=O)n1 | 0.00626 (inactive)
Cc1ccc2[nH]c(=O)c(C(c3nnnn3CCc3ccccc3)N3CCOCC3)cc2c1 (stereo not given) | 0.0072 (inactive)
O=c1c2ccc(-c3nnc4n3-c3ccccc3SC4)cc2nc2n1CCCCC2 | 0.00551 (inactive)
Cc1sc2nc(SCC(=O)NCCO)n(C)c(=O)c2c1C | 0.00646 (inactive)
